Reference: PMC12548414
In all, about 1,600 compounds went through this assay and about 20 (1%) showed an effect of 50% or more. For the sample, strong results were picked, then their nearest neighbours and some compounds at random.

system: T1, E. coli pLC1021 (luc-trpAt trans-translation reporter); parameters: species or system Escherichia coli pLC1021; luc-trpAt non-stop luciferase reporter; luminescence rises when trans-translation is inhibited; normalized to KKL-35 and DMSO; conditions: reporter signal, KKL-35 = 100%; rise means trans-translation inhibition; 2 h, 20 µM
T1 construct: pLC1021 luc-trpAt reporter strain
Protocol: The luciferase screen was performed as previously described ([16]). […] 48 µL of cells was transferred to white 96-well plates, and 2 µL DMSO or 20 µM compound, or 20 µM KKL-35 was added. Plates were sealed with adhesive film, vortexed gently to mix, and incubated at room temperature for 2 h. 50 µL Bright-Glo reagent (Promega, Madison, WI) was added to each well, and the plates were sealed with adhesive film, vortexed vigorously, and incubated for an additional 10 min at room temperature. Luminescence was measured at 560 nm using a SpectraMax i3 microplate reader and readings for each plate were normalized to the average of three KKL-35-treated wells (positive control) and three DMSO-treated wells (negative control) within the plate to correct for plate-to-plate and day-to-day variations. Results from at least two biological repeats were averaged, and GraphPad Prism was used to plot the data. We screened a library of 1,601 anti-tubercular small molecules for their ability to inhibit trans-translation using a luciferase reporter in Escherichia coli. In this luc-trpAt reporter, the firefly luciferase gene has a trpA transcriptional terminator before the stop codon, such that luciferase is translated from a non-stop mRNA ([16]). When trans-translation is active, the luciferase will be tagged and degraded, but when trans-translation is inhibited, active luciferase will accumulate, resulting in a luminescent signal when luciferin is added. Luciferase activity was measured after growth in the presence of compounds from the library at 20 µM, using the known trans-translation inhibitor KKL-35 as a positive control (Fig. 1A) ([16], [17]). Compounds with activity one standard deviation above the median were scored as positive (Fig. S1 and Table S1).

Structure (SMILES) | % activation [%]
Cc1cc(CN2CCC(O)(c3ccccc3)C2)ccc1N1CCCC1 (stereo not shown) [KKL-0330] | 0
CCc1cc(C(=O)OC)c(N=C(S)NCc2ccc(Cl)c(Cl)c2)s1 [KKL-1547] | 0
CCC1CCCCN1C(=O)COC(=O)c1cc2ccccc2cc1O (stereo not shown) [KKL-0823] | 0
CCOC(=O)COc1ccc(C(=O)Nc2ccc(F)cc2)cc1 [KKL-0783] | 0
COC(=O)CSc1nc(N)c2c3c(sc2n1)CCCC3 [KKL-0994] | 9
COc1ccc(C(C)(C)C)cc1N=C(S)Nc1ccc(Cl)c(Cl)c1 [KKL-1535] | 0
O=C(Nc1nccs1)c1ccc(CSc2ccccc2)o1 [KKL-0586] | 0
Cc1ccc2[nH]c(C3CCCNC3)c(-c3ccncc3)c2c1 (stereo not shown) [KKL-1820] | 14
Cc1ccc(-n2cc(CNC(C)c3csc(C)n3)c(-c3cccc(C)c3)n2)cc1 (stereo not shown) [KKL-0500] | 0
Nc1cccnc1Nc1ccc(C(F)(F)F)cc1 [KKL-1711] | 4
CSc1nc2nc3c(c(O)n2n1)CCCC3 [KKL-1033] | 0
Cc1ccc(-c2cc(C(=O)N3CCCC(N4CCN(c5ccccc5C)CC4)C3)[nH]n2)s1 (stereo not shown) [KKL-0485] | 0
CC(C)(C)c1ccc(C(=O)NC(=S)Nc2ccc(C(=O)O)cc2)cc1 [KKL-1314] | 0
Nc1cccnc1Nc1ccc(Cl)cc1 [KKL-1858] | 0
c1cnc2c(c1)ccc1cccnc12 [KKL-0825] | 8
C(=C\c1nc(N2CCCC2)c2ccccc2n1)/c1ccccc1 [KKL-1269] | 0
Cc1ccc(C(=O)NC(=S)Nc2ccc(S(=O)(=O)NC(C)C)cc2)cc1Br [KKL-0593] | 0
Cc1oc2ccccc2c1CN(CCCn1ccnc1)Cc1cccc(F)c1 [KKL-0544] | 0
CC(C)(C)c1cc(Cl)c(O)c(NC(=S)NC(=O)c2cccc3ccccc23)c1 [KKL-0905] | 0
CC(=O)NC(=S)NNC(=O)c1ccc(C)c(Br)c1 [KKL-0065] | 186
c1ccc(CCNc2ccnc3cc4ccccc4cc23)cc1 [KKL-1051] | 0
Cc1ccc(CN(CCCn2ccnc2)Cc2cccc(Cl)c2Cl)o1 [KKL-1195] | 17

Structure (SMILES) | % activation [%]
CCc1ccc(CCC(=O)Nc2ccc(C)cc2)o1 [KKL-1248] | 0
N#Cc1ncn(-c2ccc3nnc(C(F)(F)F)n3n2)n1 [KKL-1886] | 0
Clc1ccc(OCCCCCn2ccnc2)c(Cl)c1 [KKL-0421] | 0
CCCc1ccc2oc(C(=O)NCCc3ccc(O)cc3)c(C)c2c1 [KKL-1185] | 2
COc1ccccc1N1C(=O)c2cccc3cc([N+](=O)[O-])cc(c23)C1=O [KKL-1508] | 0
Cc1nc(C2CCNCC2)ncc1-c1nc(N2CCCCCC2)ncc1-c1ccc(F)cc1 [KKL-0335] | 0
O=C(Nc1nnc(-c2ccc(Cl)s2)o1)c1ccc(Cl)s1 [KKL-1762] | 0
N#Cc1cccc(-c2ccc(NCC3CCC(CN(C(=O)O)c4cccnn4)CC3)nc2)c1 (stereo not shown) [KKL-1855] | 0
COc1ccc(CCN=C(S)N2CCN(C/C=C/c3ccccc3)CC2)cc1OC [KKL-1528] | 2
COc1ccc(OC)c(NC(=O)Nc2ccc(Cl)c(C(F)(F)F)c2)c1 [KKL-1544] | 0
O=C(Nc1ccn(Cc2ccc(Cl)cc2)n1)c1ccc2c(c1)OCO2 [KKL-0566] | 0
O=C(Nc1ccc(-c2nc3ccccc3c(=O)o2)cc1)c1ccccc1I [KKL-1501] | 2
Cc1cc(NCc2ccccn2)n2ncc(-c3ccccc3)c2n1 [KKL-0947] | 0
O=C(NCc1cnn(-c2cccc(F)c2)c1)c1cc(COc2cccc3cccnc23)on1 [KKL-0634] | 2
COC(=O)COc1ccc2c(=O)c(-c3ccccc3Cl)c(C)oc2c1 [KKL-0748] | 0
COc1cccc(O)c1CN1CCC(C(=O)Nc2ccc(-c3cccc(C)c3)cc2)CC1 [KKL-0508] | 0
O=C(COc1cccc(F)c1)Nc1nc(-c2ccccn2)cs1 [KKL-1787] | 5
COC(=O)[C@@H](NC(=O)c1cc(COc2c(F)cccc2F)on1)c1ccccc1 [KKL-0496] | 8
O=C(Oc1c(Cl)cc(Cl)c2cccnc12)c1ccco1 [KKL-1639] | 0
O=C(CNCCN1CCOCC1)Nc1sc2c(c1C(=O)Nc1ccccc1)CCC2 [KKL-1074] | 2
Cc1ccc(C2(O)CCN(CCNC(=O)c3oc4ccccc4c3C)CC2)cc1 [KKL-0340] | 1
COc1cc(CN(CCCn2ccnc2)Cc2ccc(C)s2)cc2c1OCO2 [KKL-0341] | 9

Structure (SMILES) | % activation [%]
CC(=O)NC(=S)NNC(=O)c1ccc(C(C)(C)C)cc1 [KKL-0588] | 143
CCOC(=O)c1ccc(NC(=O)C2C(=O)N(C)C3(C)CC2c2ccccc2O3)cc1 (stereo not shown) [KKL-1246] | 0
COC(=O)[C@@H]1Cc2c([nH]c3ccccc23)[C@H]2C[C@@H](NC(C)C)C[C@@H](c3cccc(Cl)c3)N21 [KKL-1594] | 1
O=C(/C=C/c1cccc(C(F)(F)F)c1)Nc1cccc(C(F)(F)F)c1 [KKL-1369] | 0
CCOC(=O)c1c(NC(=O)COc2ccc(C(C)C)cc2)sc2c1CCC2 [KKL-1530] | 0
CCOC(=O)CSc1nc(C#N)c(SCC(=O)OCC)s1 [KKL-0955] | 12
Oc1c(CN2CCc3ccccc3C2)cc(Cl)c2cccnc12 [KKL-0391] | 42
COc1ccc(C(=O)Oc2cccc3cccnc23)cc1[N+](=O)[O-] [KKL-1648] | 0
CCCCCCn1c(=O)c(C(=O)Nc2nc(CC(=O)OCC)cs2)c(O)c2ccccc21 [KKL-0986] | 0
NC1CCc2nc(-c3cccnc3)nc(Nc3ccc(C(F)(F)F)cc3)c2C1 (stereo not shown) [KKL-0526] | 137
CCc1ccc(C2CC(C(F)(F)F)n3ncc(C(=O)NCc4cccs4)c3N2)cc1 (stereo not shown) [KKL-1779] | 0
CCOC(=O)/C(C#N)=C/c1ccc(-c2ccc(F)cc2)o1 [KKL-0788] | 0
Cc1[nH]c2ccccc2c1/C=C1\SC(=N)N(c2nccs2)C1=O [KKL-1143] | 6
Fc1cccc(Oc2cc(C3CCCNC3)nc(-c3ccncc3)n2)c1 (stereo not shown) [KKL-1670] | 3
O=C(Nc1nc(-c2ccccn2)cs1)c1ncc(Cl)c(Cl)c1Cl [KKL-0390] | 10
O=C(Nc1cccc(Cl)c1)Nc1ccccc1OC(F)(F)C(F)F [KKL-0431] | 21
CSc1ncc(CN2CCCC(C(=O)c3ccc(-c4ccccc4)c(F)c3)C2)cn1 (stereo not shown) [KKL-0344] | 0
CCCC(=O)NC(=S)Nc1ccc(N2CCN(C(=O)c3cccs3)CC2)c(Cl)c1 [KKL-0912] | 0
CN1CCN(c2cc(-c3ccncc3)nc(-c3ccccc3)n2)CC1 [KKL-1795] | 237
Cc1ccccc1/C=C/c1ccc2cccc(O)c2n1 [KKL-0432] | 11
CSc1ncc(C(=O)NC2(c3ccccc3)CCCC2)cn1 [KKL-0465] | 0
O=[N+]([O-])c1cc(O)c2ncccc2c1 [KKL-0003] | 46

Structure (SMILES) | % activation [%]
CCOC(=O)c1ccc(NC(=O)c2ccc(C)s2)cc1 [KKL-0584] | 0
CN(CC1Cc2ccccc2CN1C)C(=O)c1cc(COc2cncc(Cl)c2)on1 (stereo not shown) [KKL-1186] | 0
CC1CCc2sc3ncnc(NCCc4ccccc4)c3c2C1 (stereo not shown) [KKL-0868] | 2
COc1ccc(CNCc2cn(-c3cccc(F)c3)nc2-c2ccc(C)o2)cc1 [KKL-0321] | 0
Cc1ccc(-c2csc(-c3ccncc3)n2)cc1C [KKL-0956] | 0
c1cnc(N2CCN(c3nncc(-c4ccc(C5CCCCC5)cc4)n3)CC2)cn1 [KKL-0667] | 0
Cc1ccc2nc(C(F)(F)F)c(C(=O)NCc3cccc(OC(C)C)c3)n2c1 [KKL-1772] | 2
O=C(Nc1ccco1)N1CCN(Cc2cccs2)CC1 [KKL-1841] | 1
COc1ccc(N=c2cc(-c3ccc(O)cc3)oc3ccccc23)cc1 [KKL-0846] | 0
NC1CCc2nc(-c3cccnc3)nc(Nc3ccc(Cl)cc3)c2C1 (stereo not shown) [KKL-0540] | 119
N#Cc1cc(Oc2ccc(OCc3ccccc3)cc2)c([N+](=O)[O-])cc1C#N [KKL-0738] | 5
NC1CCc2nc(-c3ccncc3)nc(Nc3ccc(Cl)cc3)c2C1 (stereo not shown) [KKL-0326] | 797
O=C(O)c1ccc(NC(=S)NC(=O)c2ccc(-c3ccccc3)cc2)cc1 [KKL-1292] | 0
Clc1nnc(N2CCCC2)c2ccccc12 [KKL-1738] | 0
CCn1ccnc1CN(C)Cc1cn(-c2ccc(C)cc2)nc1-c1ccc(F)cc1 [KKL-0657] | 0
CCC(Sc1nc2ccccc2o1)C(=O)Nc1nnc(C)s1 (stereo not shown) [KKL-1356] | 2
O=C(CN1CCN(Cc2ccccc2)CC1)Nc1ccc([N+](=O)[O-])cc1C(=O)c1ccccc1 [KKL-1480] | 0
Cc1ccc(C(=O)NC[C@H]2C[C@@H]3CCN2C[C@@H]3c2cc(-c3ccc4ccccc4c3)nn2C)cc1 [KKL-0337] | 0
COc1ccccc1C(=O)NNC(=S)NC(=O)c1ccc(-c2ccccc2)cc1 [KKL-0561] | 11
c1ccc(-c2nc3c(c(N4CCN(Cc5cc6ccccc6[nH]5)CC4)n2)CCC3)cc1 [KKL-0483] | 0
c1ccc(-c2nn(-c3ccccc3)cc2CNC2CCCc3c2cnn3-c2ccccn2)cc1 (stereo not shown) [KKL-1169] | 0
O=C(Nc1ccc(Oc2cccnc2)cc1)C1Oc2ccccc2O1 [KKL-0696] | 0
